# Reference: PubChem BioAssay (NCI)
# This is part of a sample that, as a whole, favours compounds with a hit. Of some 83,000 tested, about 20% had one in any assay.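 Note: values are percent growth. 100 is the growth of untreated cells, values between 100 and 0 indicate rising inhibition; between -100 and 0 indicates cell death.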 The source made the active and inactive calls.
# Test system: HOP-62 NSCLC
# Assay: NCI-60 one-dose screen, 48 h (100 = growth as untreated, 0 = no growth, -100 = all killed)
# Conditions: 10 µM unless noted
# Description: Growth inhibition of the HOP-62 human Non-Small Cell Lung tumor cell line is measured as a screen for anti-cancer activity. Cells are grown in 96 well plates and exposed to the test compound for 48 hours. Compounds are tested at a single concentration, which is 10^-5 M for most compounds. The reported endpoint is percent growth (GI% or GIPRCNT), where numbers from 0 - 100% represent growth inhibition, and numbers from -100% - 0 represent cell death. For example, a value of 40 represents 60% growth inhibition. A value of 0 means no net growth occurred over the course of the experiment. A value of -40 indicates 40% of cells at the beginning of the experiment died by the end of the experiment. A value of -100 means all cells are dead at the end of the experiment.
# NCI-60 Human Tumor Cell Lines Screen was performed using the standard one-dose NCI protocol, which is described in more detail at https://dtp.cancer.gov/discovery_development/nci-60/default.htm.
# Compounds with GIPRCNT values below 10 were considered active. Activity score was based on GIPRCNT using the following formula: […]
# Score is 0 for GIPRCNT values of 100 or above, 50 for GIPRCNT values of 0, and 100 for GIPRCNT values of -100.
row,Compound,growth
1,Cc1cc(F)ccc1S(=O)(=O)Nc1cc(-c2c(O)ccc3ccccc23)c(O)c2ccccc12,80.1% (inactive)
2,N=C(N)c1ccc(-c2ccc(-c3ccc(Cl)cc3Cl)s2)cc1F,-0.426% (active)
3,FC(F)(F)c1[nH]ncc1-c1nc2c(N3CCCCC3)cc3[nH]ncc3c2c2c1CCCC2,-8.3% (active)
4,COC(=O)c1c2c(n3ccc(C)cc13)C(=O)c1ccccc1C2=O,78.4% (inactive)
5,COc1cc(/C=C2\CN(S(=O)(=O)c3ccc(C)cc3)C/C(=C\c3cc(CN4CCCCC4)c(O)c(OC)c3)C2=O)cc(CN2CCCCC2)c1O,-81.7% (active)
6,CC(=O)c1cc(-c2ccccc2N)n(-c2ccc3c(c2)OCO3)c1C,30.6% (inactive)
7,Cc1c(Cl)cccc1C(=O)Nc1nc2c(s1)CN(C(=O)Nc1cccc(C(F)(F)F)c1)CC2,37.2% (inactive)
8,COc1ccc2cc(-c3cnc4nonc4n3)ccc2c1,37.4% (inactive)
9,COc1ccc(-c2oc(=O)ccc2-c2cc(OC)c(OC)c(OC)c2)cc1O,-15.8% (active)
10,CCc1ccc(CCC(=O)Nc2ncc(Cc3ccc(Cl)cc3)s2)o1,30.9% (inactive)
11,CCOC(=O)c1c2c(n3c1NCC3)-c1ccccc1C2=O,102% (inactive)
12,COc1cccc2c(N=NC(=O)c3ccc(S(N)(=O)=O)cc3)c(O)[nH]c12,102% (inactive)
13,CCOC(=O)NN1CC(O)=C(c2nc(-c3ccc(Br)cc3)cs2)C1=N,106% (inactive)
14,CC12CCC(/C(=C/NNc3ccc([N+](=O)[O-])cc3[N+](=O)[O-])C1=O)C2(C)C (stereo not given),100% (inactive)
15,CCCCCCCCn1ccc2cc(NC(=O)Cn3cc(CN4CCCCCC4)nn3)ccc21,55.7% (inactive)
16,CN1CCN(CCOc2ccc(-c3cnc4c(-c5ccc(C(F)(F)F)cc5)cnn4c3)cc2)CC1,37.5% (inactive)
17,S=c1ssnc1-c1cccs1,103% (inactive)
18,O=C(CCCCNC(=O)c1cc(=O)c(O)co1)Nc1ccccc1,118% (inactive)
19,COc1ccc2nc(SCC(=O)Nc3ccccc3C)[nH]c2c1,90% (inactive)
20,N=C(N)c1ccc(-c2ccc(-c3ccc(Cl)cc3)o2)o1,52.4% (inactive)

row,Compound,growth
1,CO[C@H](C(=O)[C@@H](O)[C@@H](C)O)[C@@H]1Cc2cc3cc(O[C@H]4C[C@@H](O[C@H]5C[C@@H](O)[C@H](O)C(C)O5)[C@H](O)C(C)O4)c(C)c(O)c3c(O)c2C(=O)[C@H]1O[C@H]1C[C@@H](O[C@H]2C[C@@H](O[C@H]3C[C@@H](OC)[C@H](O)C(C)O3)[C@@H](O)C(C)O2)C(O)(O)C(C)O1 (stereo not given in full),-3.61% (active)
2,CCN(CC)c1ccc(/C=N\NC(=O)c2cccc(Nc3ccnc(C(F)(F)F)c3)c2)c(O)c1,29.5% (inactive)
3,CC(C)C[C@@H](C(=O)N[C@H](C(=O)OC1CCCC1)c1ccccc1)[C@H](O)C(=O)NO,26.9% (inactive)
4,C#CC#CC#CC#CC#CC#CC#CC#CCC1OCC(COC(=O)O[C@@H](C(=O)O[C@H]2C[C@@]3(O)[C@@H](OC(=O)c4ccccc4)[C@@H]4[C@]5(OC(C)=O)CO[C@@H]5C[C@H](O)[C@@]4(C)C(=O)[C@H](OC(C)=O)C(=C2C)C3(C)C)[C@@H](NC(=O)c2ccccc2)c2ccccc2)O1 (stereo not given in full),30.4% (inactive)
5,O=C(Cn1nnc([N+](=O)[O-])n1)c1ccccc1,94.8% (inactive)
6,COCC[C@H]1CCC/C=C/[C@@H]2C[C@H](O)C[C@H]2[C@H](O)/C=C/C(=O)O1,31.5% (inactive)
7,COc1ccc(C2CC(c3ccc(Nc4nc(Nc5ccc(F)cc5)nc(Nc5ccc(F)cc5)n4)cc3)=NN2C(C)=O)cc1 (stereo not given),96.7% (inactive)
8,CCN1C(=O)N(CC)C2C1NN=c1s/c(=C\c3cc4ccccc4[nH]3)c(=O)n12 (stereo not given),16.5% (inactive)
9,C(/C=C/c1ccccc1)=Nc1ccc(CCc2ccc(N=C/C=C/c3ccccc3)cc2)cc1,98.2% (inactive)
10,N#C/C(=C\c1ccc(-c2ccc(Cl)cc2)o1)c1ccc(Cl)cc1,46.8% (inactive)
11,Oc1c(Cl)cc(Cl)c2ccc(Cn3cc(-c4cccc(C(F)(F)F)c4)nn3)nc12,97.5% (inactive)
12,COc1cc(-c2nc3ccc(C)cc3[nH]2)ccc1OCC(=O)N=Nc1c(O)[nH]c2ccc(Cl)cc12,18.3% (inactive)
13,COC(=O)/C=C1/SC(=Nc2cccc(Cl)c2)N(CCc2c[nH]c3ccc(O)cc23)C1=O,15.4% (inactive)
14,CCN(CC)CCCC(C)Nc1ccc2cc(OC)ccc2n1 (stereo not given),91.4% (inactive)
15,Cn1cc(-c2csc(-c3cn(C(=O)OC(C)(C)C)c4ccccc34)n2)c2ccnc(Cl)c21,72.4% (inactive)
16,C#CC#CC#CC#CC#CC#CC#CC#CC[C@H]1OC[C@H](COC(=O)O[C@@H](C(=O)O[C@H]2C[C@@]3(O)[C@@H](OC(=O)c4ccccc4)[C@@H]4[C@]5(OC(C)=O)CO[C@@H]5C[C@H](O)[C@@]4(C)C(=O)[C@H](OC(C)=O)C(=C2C)C3(C)C)[C@@H](NC(=O)c2ccccc2)c2ccccc2)O1,68.9% (inactive)
17,Cc1cc(N2CCN(C)CC2)nc(NCc2cc(Nc3ccnc4cc(Cl)ccc34)ccc2F)n1,-14.2% (active)
18,c1ccc2cc(Cn3c[n+](Cc4ccc5ccccc5c4)c4ccccc43)ccc2c1,3.98% (active)
19,COc1ccc(-c2cc(-c3cc(OC)c(OC)c(OC)c3)c(C#N)c(=O)n2CCCCCC(=O)NO)cc1,102% (inactive)
20,CS(=O)(=O)Nc1cncc(-c2ccc3ncnc(Nc4ccc(F)c(Cl)c4)c3c2)c1,40.1% (inactive)
